High-throughput results as filed in PubChem BioAssay.
CF NFkB inh = blocks PAF-induced NF-kB reporter in cystic fibrosis cells; inhibition, % at 5 µM; 0.86% of 360,000 active; KKLEB NF-kB-GFP reporter, GFP fluorescence overnight;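 active = at least 50% inhibition at 5 µM, scaled per plate between neutral and stimulator controls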;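 also: PAF is a Pseudomonas aeruginosa culture filtrate used as stimulus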
KKLEB cytotox = CF airway cell cytotoxicity counter-screen; AID 602141; activity change (cytotoxicity), % at 5 µM; 0.36% of 360,000 active; KKLEB CF airway cells viability, ATPlite luminescence, overnight; hits give low values; cells stimulated with P. aeruginosa culture filtrate;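 active = corrected activity change at or below -50% at 5 µM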
Peg3 promoter = Peg3 promoter activity inhibition. HeLa PEG-Prom luciferase reporter, luminescence, overnight. inhibition, % at 20 µM. 1.7% of 360,000 active. AID 588405;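 active = inhibition of at least 50% at 20 µM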
TROY NFkB inh = inhibitors of TROY-dependent NF-kB signaling; 0.98% of 360,000 active; AID 1347056; Q293 LMP1-TROYcd NF-kB luciferase reporter, 4 h; inhibition, % at 10 µM;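 active = compounds whose plate-normalised and pattern-corrected inhibition of the luciferase reporter signal at the single screening dose is 50% or more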
TWEAK Fn14 block = TWEAK-Fn14 signaling inhibition. TWEAK-stimulated Fn14 reporter cells, luciferase luminescence, 8 h. inhibition, % at 10 µM. 2% of 360,000 active. AID 1159606; in the data active = inhibition above about 50%
HIF-2a inh = HIF-2a inhibition | inhibition, % at 18.8 µM | AID 624352 | 0.72% of 360,000 active | 786-0 RCC cells HIF-2a reporter, luciferase luminescence, overnight;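 active = inhibition of the luminescence signal of 40% or more relative to plate controls, in a single-dose primary screen at 18.75 µM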
Of the large screens only hits and unclear results are named; the others gave an inactive call. Rows were chosen to be rich in hits. Some 4% of all compounds tested hit in one or more screens of this group.

COc1ccc(Nc2ncc(C(=O)N3CCN(Cc4ccccc4)CC3)c3ccccc23)cc1	TWEAK Fn14 block 96.2
O=c1[nH]c(C2CCN(S(=O)(=O)c3ccccc3C(F)(F)F)CC2)nc2c1nnn2Cc1ccccc1	Peg3 promoter 51, TROY NFkB inh 51
Oc1cccc(C=Nc2cccc3ccccc23)c1O	TROY NFkB inh 61, TWEAK Fn14 block 101
CCCC[C@@H]1CNC(=O)C(=O)N1CCCC	none (no result: CF NFkB inh, KKLEB cytotox, Peg3 promoter)
CN(c1ccccc1)S(=O)(=O)c1cc(C(=O)OCC(=O)c2c(N)n(C)c(=O)n(C)c2=O)ccc1Cl	none
COc1ccc(/C=C/C(=O)Nc2ccccc2C(=O)O)cc1	TROY NFkB inh 53.5, TWEAK Fn14 block 86.8
FC(F)(F)c1cccc(NC(=S)Nc2ccc(Cl)c(Cl)c2)c1	none
CN1CCN(C(=O)c2ccc(-c3cccs3)s2)CC1	none
CCSc1nc(N2CCCCC2)c2c(c1C#N)CCCC2	TWEAK Fn14 block 93.9 (no result: TROY NFkB inh)
O=C(Nc1nc2ccccc2s1)c1cnccn1	TWEAK Fn14 block 56
CC(C)C[C@@H](NC(=O)C1CCC(CNC(=O)[C@@H]2CCCN2C(=O)OC(C)(C)C)CC1)C(=O)O (some centres not stated)	none
Cc1ccc(NC(=O)c2ccc3c(c2)OCCO3)cc1C	TWEAK Fn14 block 85
CC(C)(C)NC(=S)Nc1ccc(Nc2ccccc2)cc1	TWEAK Fn14 block 56
Cn1c(=O)c(C(=O)NNC(=O)c2ccccc2F)c(O)c2ccccc21	none
O=C(COc1ccc2ccccc2c1Br)N1CCCCC1	none
CCN(CC)S(=O)(=O)c1ccc(NN=c2c(=O)c3ccccc3c2=O)cc1	none
COc1cccc(-c2cc(N3CCN(C(=O)c4ccoc4)CC3)n3nc(-c4cccc(Cl)c4)cc3n2)c1	none
Cn1c(NCCc2ccncc2)nc2cc(-c3ccccc3)sc2c1=O	none
COc1cc(OC)nc(Nc2nc(C(N)Cc3ccc(F)cc3)cs2)n1 (configuration not stated)	Peg3 promoter 96
O=C(c1ccc(Cl)cc1)C(CN1CCCC1)c1ccccc1 (configuration not stated)	CF NFkB inh 68.9, KKLEB cytotox -59.6, Peg3 promoter 76.2, TWEAK Fn14 block 57.9
O=C(O)c1ccc(N/N=C/c2c(F)cccc2Cl)cc1	TWEAK Fn14 block 95
CN(CC(O)COCc1ccccc1F)C1CCCCC1 (configuration not stated)	TWEAK Fn14 block 64
Cc1ccc(S(=O)(=O)N2C[C@@H]3CCCC[C@@H]3[C@@H](C)[C@H]2c2cn(Cc3ccccc3)c3ccccc23)cc1	TWEAK Fn14 block 61
O=C(NCc1ccco1)c1cnn2c(C(F)F)cc(-c3ccccc3)nc12	none
CCc1nc(Nc2cc(OC)ccc2OC)c2oc3ccccc3c2n1	none
COc1cc(/C=N/Nc2nc(C)cc(C)n2)ccc1OC(=O)c1ccco1	none
Cc1ccc(N=Cc2cc(Cc3ccccc3Cl)cc([N+](=O)[O-])c2O)c(O)c1	CF NFkB inh 73
O=C(O)C/C(=C\c1ccc(N2CCOCC2)c([N+](=O)[O-])c1)c1nc2ccccc2s1	TROY NFkB inh 51.6
COc1cccc(CN2C(=O)C(C)N(C(=O)c3c(F)cccc3F)c3ccccc32)c1 (configuration not stated)	TWEAK Fn14 block 74.5
Cc1ccc(-c2nc3c(c(SCC(=O)N4CCCC4)n2)COC(C)(C)C3)cc1	none
CCc1ccc(C(=O)c2cncc(Br)c2)cc1	none
CC(=O)N(c1ccccc1C)C1CCCC1	none
CSCCC(NC(=O)c1ccccc1)C(=O)OCC(=O)NCc1ccco1 (configuration not stated)	none
O=C(/C(N=Nc1cccc([N+](=O)[O-])c1)=C(/O)c1ccc(Br)cc1)C(F)(F)F	CF NFkB inh 51, KKLEB cytotox -58
C1=C(CCNc2ncnc3c2[nH]c2ccccc23)CCCC1	TWEAK Fn14 block 69.2
COc1cc(/C=N/N=C(N)N)ccc1OCc1ccc(Cl)cc1	Peg3 promoter 102.5, TROY NFkB inh 62.0, TWEAK Fn14 block 81.5
Cc1cc(-c2cc(NC=O)c3ncc(-c4cccc(C(=O)NCCN(C)C)c4)n3c2)cc(C)c1O	none
N#C/C(=C/c1ccc(CNS(=O)(=O)c2ccccc2)o1)C(N)=O	TWEAK Fn14 block 69
Cc1ccc(C)c(N2N=C(C(=O)Nc3ccccc3N3CCOCC3)CCC2=O)c1	Peg3 promoter 67
O=C(c1cc2nc(-c3ccc(F)cc3)cc(C(F)(F)F)n2n1)N1CCCCC1c1cccnc1 (configuration not stated)	TWEAK Fn14 block 61.4
O=c1nc2onnc2c(C=NO)[nH]1	none
CN1CCN(c2ncnc3c2c(-c2ccccc2)cn3-c2ccc(F)cc2)CC1	none
COCCN(Cc1nc(-c2ccc(-c3ccccc3)cc2)oc1C)C(C)C	TWEAK Fn14 block 78
CCOC(=O)c1c(CSc2ccc(CC)cc2)oc2ccc(O)c(CN(C)C)c12	Peg3 promoter 97.6
CCCC(=O)NC(=S)Nc1ccc(S(=O)(=O)N2CCc3ccccc32)cc1	none
COc1ccc(-n2ncc3c(NCCCN4CCOCC4)ncnc32)cc1	TROY NFkB inh 59, TWEAK Fn14 block 74
COc1ccc(C(CC(=O)N2CCOCC2)C(C)C)cc1 (configuration not stated)	TWEAK Fn14 block 80.4
O=C(Nc1ccc2c(c1)OCCO2)C(c1cc2ccccc2o1)N1CCN(c2ccc(C(F)(F)F)cn2)CC1 (configuration not stated)	TROY NFkB inh 86, TWEAK Fn14 block 88
O=C(c1ccc(N2CCCC2=O)cc1)N1CCN(c2ccccc2F)CC1	none
O=C(CC(Nc1cccc(Cl)c1Cl)C(=O)O)c1ccccc1 (configuration not stated)	none
O=C(CNC(=O)c1ccccc1Cl)c1ccccc1	none
CCOc1ncccc1C(=O)NNC(=O)c1ccc(NS(=O)(=O)c2cccs2)cc1	none
CC1CC2C3CCC4=CC(=O)CCC4(C)C3CCC2(C)C1(O)C(=O)CO (configuration not stated)	CF NFkB inh 53
CN(C)c1ccc2c(=O)c3ccccc3oc2n1	TWEAK Fn14 block 55
CC(=O)OCC(=O)[C@@]1(O)CC[C@H]2[C@@H]3CCC4=CC(=O)C=C[C@]4(C)[C@@]3(F)[C@@H](O)C[C@@]21C	CF NFkB inh 65.3
COc1ccc2cc(C(C)C(=O)NC3CCC(O)CC3)ccc2c1 (configuration not stated)	none
NC1=C(Cl)C(=O)c2ccccc2C1=O	CF NFkB inh 60
